Source: PubChem (Broad Institute)
Tgondii IFNg: T. gondii growth inhibition under IFN-gamma; 69,000 compounds, 3.8% hits; Toxoplasma gondii growth in IFN-gamma-treated host cells; hits give low values; activity change, negative = inhibition, % (no concentration beside the values); in the data active means activity change below about -70%, passing the limit was not always enough;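 further: host cells are HeLa cells infected with Toxoplasma gondii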
Each line names hits and unclear results; the compound was inactive in the other large screens; ! = not active in a repeat. The entries come from a sample that favours hits as a whole.

NC(=O)c1cc(-c2ccnc3[nH]ccc23)ccc1Cl	Tgondii IFNg -89
O=C(CC1COCCN1)N1CCN(c2ncccn2)CC1 (centres undefined)	none
O=C(CCNC(=O)c1ccccc1F)NCCc1cnc[nH]1	none
COc1ccccc1CN1CCC(C(=O)Nc2nc(-c3nonc3C)cs2)CC1	none
CO[C@H]1COC[C@@H]1n1cnc(-c2ccccc2)c1-c1ccc2occc2c1	Tgondii IFNg -78
CC1CCN(S(=O)(=O)c2ccc3c(c2)CCC(=O)N3CC(=O)Nc2ccc(F)cc2)CC1	none
C=CCN(Cc1ccccc1Cl)C(=O)c1cnn(CC)c1	none
O=C(c1cccs1)n1ccc(-c2nc3ccccc3s2)n1	none
CCN1c2cc(C)ccc2-n2cccc2C12CCN(C(=O)NC(C)C)CC2	none
CC(C)Cn1c(CN2CCC(N)(C(=O)O)C2)nc2ccccc21 (centres undefined)	none
COc1ccc(OCC(=O)Nc2cccc(-c3nnc4c5ccccc5c(C)nn34)c2)cc1	Tgondii IFNg -76
O=C(CCc1ccccc1)Nc1ccc(-c2nc(-c3ccccc3)co2)cc1	none
Cc1nc2c(c3c1[nH]c1ccccc13)C(=O)CC(C)(C)C2	none
c1nc2c(n1CC1CC1)C(COCC1CCOCC1)CNC2 (centres undefined)	none
Cc1onc(-c2c(F)cccc2Cl)c1C1=NCCO1	none
COc1ccc(-c2nc(C)c(-c3ccc(SCc4ccccc4Cl)nn3)s2)cc1	none
O=C(NCc1nc(-c2ccncc2)n[nH]1)c1cccs1	Tgondii IFNg -94
CCc1cc(=O)oc2cc(OCC=C(C)C)ccc12	none
CCc1ccn2cc(-c3cc(-c4ccccc4)no3)nc2c1	Tgondii IFNg -81
O=C(Nc1ccc(-c2nc(-c3ccccc3)co2)cc1)c1cccs1	none
C[C@H]1CN([C@@H](C)CO)C(=O)CCCn2nncc2CO[C@@H]1CN(C)C(=O)c1ccc(N2CCN(C)CC2)cc1	none
CC1CCCN(S(=O)(=O)N2CCC3(CC2)NC(=O)N(Cc2ccccc2)C3=O)C1 (centres undefined)	none
Cc1cccnc1CC(C)N(C)C(=O)c1ccc2cccnc2n1 (centres undefined)	none
CCS(=O)(=O)N1CCC2(CC1)OC(=O)C(C)=C2C(=O)NCCCN1CCCCC1	none
Cc1c(Cl)cccc1NC(=O)CN1C(=O)CCc2cc(S(=O)(=O)N3CCCCC3)ccc21	none
CS(=O)(=O)N1CCc2sc(C(=O)Nc3ccccc3F)cc21	none
Cn1cnc2cc3c(Nc4cccc(Br)c4)ncnc3cc21	none
NC(=O)c1ccc(I)c([N+](=O)[O-])c1	none
CC(=O)c1cc([N+](=O)[O-])c(Sc2ccc(F)cc2F)s1	Tgondii IFNg -72
O=C(NCC(O)c1ccccc1)c1ccc(NC(=O)C2CCC2)cc1 (centres undefined)	none
Cc1cnn(Cc2nc(-c3ccc(NC(=O)c4c(F)cccc4F)cc3)oc2C)c1	none
CCn1ncc(Br)c1CN	none
C#C[C@]1(O)CC[C@H]2[C@@H]3CCC4=CC(=O)CC[C@@H]4[C@H]3CC[C@@]21C	none
CCN1C(=O)[C@@H]2CN(C(=O)N(C)C)C[C@H]2C12CCN(C(=O)c1ccno1)CC2	none
Cc1ccc(CN2CC[C@@H]3C[C@H](C(=O)NCc4ccccn4)O[C@H]3C2)o1	none
COc1cc2c(cc1OC)C(c1ccccc1Cl)N(c1ccc(C)cc1)C(=O)C2 (centres undefined)	Tgondii IFNg -91
O=C(c1ccc2c(c1)OCO2)N1Cc2cnn(CCO)c2C1	none
C=CC(=O)Nc1cccc(Nc2nc(Nc3ccc(Oc4ccnc(C(=O)NC)c4)cc3)ncc2F)c1	Tgondii IFNg -78
COCCC(=O)Nc1ccc(-c2nc(Cn3cccn3)c(C)o2)cc1	none
CNCCCCc1cnc(C)c2[nH]c3ccccc3c12	Tgondii IFNg -95
CC(C)CN(C[C@@H](O)[C@H](Cc1ccccc1)NC(=O)O[C@H]1CCOC1)S(=O)(=O)c1ccc(N)cc1	none
CCN1c2cc(C)ccc2-n2cccc2C12CCN(C(=O)Nc1ccccc1C)CC2	none
Cc1[nH]c(/C=C2/C(=O)Nc3ccc(F)cc32)c(C)c1C(=O)NC[C@H](O)CN1CCOCC1	none
Cc1ccccc1C1CCCN1C(=O)c1cnn2ccn(C)c12 (centres undefined)	none
O=C(NCCc1csc(-c2cccc(F)c2)n1)c1cccc(F)c1	none
FC(F)(F)c1cc(CO[C@H]2CCCN[C@H]2c2ccccc2)cc(C(F)(F)F)c1	Tgondii IFNg -81!
Cn1c(=O)n(C)c2cc(CCC(=O)O)ccc21	none
COc1ccc(NC(=O)CSc2nnc3c(C)cc4ccccc4n23)cc1	none
Cc1cc(C)n(Cc2ccc(C(=O)NC(C)c3nncn3C(C)C)cc2)n1 (centres undefined)	none
CCCCN(C)Cc1ccc(C(=O)Nc2c(C)noc2C)cc1	none
O=C(COc1ccc(Cl)cc1)Nc1c[nH]c(=O)[nH]c1=O	Tgondii IFNg -106
COc1ccc(NC(=O)C(=O)NCCc2csc(-c3ccc(F)cc3)n2)cc1	none
COC(=O)c1cc(CN2CCN(Cc3cccc(F)c3)CC2)cs1	none
Cc1ccc(NC(=O)CN2C(=O)CCc3cc(S(=O)(=O)N4CCCCC4)ccc32)cc1Cl	none
Cc1cc(C)n(-c2nnc(-c3ccccc3)c(-c3ccccc3)c2-c2ccccc2)n1	none
C[C@H](CO)N1C[C@H](C)[C@@H](CN(C)CC2CCCCC2)OCc2cnnn2CCCC1=O	none
CN1C(=O)CC(c2ccccc2)C12CCN(C(=O)[C@H]1CCCO1)CC2 (some centres undefined)	none
O=C(CCn1cncn1)N1CC[C@@H](c2ccc3c(c2)OCO3)[C@H](O)C1	none
COc1cc(-c2cccs2)cc2c1OCCN(C(=O)CCc1cn[nH]c1)C2	none
COc1ccc(-c2ccccc2C(N)=O)c(OC)c1OC	none
O=C(Nc1ccc(NS(=O)(=O)c2ccc(Oc3ccccc3)cc2)cc1)c1ccccc1	none
COc1cc(NC(=O)Nc2ccnn2C)cc(OC)c1	none
Cc1nc(C)n(CC(=O)NC(Cc2ccsc2)c2ncccc2C)n1 (centres undefined)	none
Cc1ccc(-c2nc(Cn3nnc(C(=O)NCCc4ccccc4)c3C)c(C)o2)cc1	none
CC(C)c1nc2ccc(NC(=O)CC3NC(=O)N(C4CCCCC4)C3=O)cc2s1 (centres undefined)	none
CCOC(=O)N1CCN(C(=O)c2nc(-c3ccc(C)cc3)n3c2CCCCC3)CC1	none
Cc1nnsc1C(=O)OCc1cc(F)cc(F)c1	Tgondii IFNg -77
CC(C)CCNC(=O)CN(Cc1ccco1)C(=O)Cn1nnc(-c2ccc(F)cc2)n1	none
CCCN1CCN(C(=O)c2nc(-c3ccc(C)cc3)n3c2CCCCC3)CC1	none
C[C@@H]1CN([C@H](C)CO)C(=O)c2cc(NS(=O)(=O)c3ccc(Cl)cc3)ccc2O[C@@H](C)CCCCO[C@@H]1CN(C)C(=O)CCCN(C)C	none
FC(F)(F)c1ccc(-c2noc(-c3csnn3)n2)cc1	none
Cc1ccc(NC(=O)COc2nc(C)nc3ccccc23)c(C)c1	none
COC(=O)c1ccccc1SC(CC(=O)c1cccnc1)c1ccc(F)cc1 (centres undefined)	none
Cc1ccc(-c2nnc(-c3nc(NCCc4ccco4)c4ccccc4n3)o2)cc1	none
C[C@@H]1CN([C@H](C)CO)C(=O)c2ccccc2-c2ccccc2CO[C@H]1CN(C)C(=O)Nc1ccc(-c2ccccc2)cc1	Tgondii IFNg -76
CC(=O)NCC1=CCCN(CC(=O)NC(C)c2ccc(C)cc2)C1 (centres undefined)	none
Cc1nc2ccc(NC(=O)c3noc(C)c3COc3ccccc3F)cc2nc1C	none
CCS(=O)(=O)N1CCC2(CCOCC2COc2cccnc2)CC1 (centres undefined)	none
Cc1ccc(CN2CCc3nc(-c4cccnc4)[nH]c(=O)c3C2)o1	none
O=C1CCCc2c1c1ccccc1n2Cc1ccccc1	none
Clc1ccc(/C=C2\CCCC3C2=NNC3c2ccc(Cl)cc2)cc1 (centres undefined)	Tgondii IFNg -92
O=C(c1ccc[nH]1)N1CCOC(CC(c2ccccc2)c2ccccc2)C1 (centres undefined)	none
